# From PubChem BioAssay AID1347076 (National Center for Advancing Translational Sciences (NCATS), 2019)
# Among all 400,000 compounds or so, about 13,000 (3.2%) were called active. Not shown: some 18% with an inconclusive outcome. Calls come from the whole dose curve; as a rule, active = well fitted cell-killing curve with a large enough effect; inconclusive = small, poorly fitted or top-dose-only effect, or effect the other way; inactive = flat fitted curve, though single readings scatter. What follows is part of a selection rich in actives, with near analogues and random picks from the rest.
# Experiment: qHTS assay for MDR1-selective chemotherapeutics: Primary screen using the drug-selected MDR subline cells KB-V1; note: nearly all actives have a fitted effect of over 60% in size
# Details: KB-V1 MDR cells viability, CellTiter-Glo, 72 h; series mostly up to 46.1 µM; activity change, negative = cytotoxicity: at the top concentration
# In short: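 Compound-treated KB-V1 multidrug-resistant cells, 72 h, 37 degrees C; viability by CellTiter-Glo. Fitted qHTS curves give the values.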
# % is set by controls: 0 for no effect and ±100 for the full control effect; potency is the fitted concentration of half-maximal effect.
Structure (SMILES),"activity change, negative = cytotoxicity",Potency
CC1(Oc2ccccc2-c2ccno2)CCN(Cc2ccc(-c3ccccc3)o2)C1 (stereo not drawn),0% (inactive),
COc1ccc(OC)c(NC(=O)C2CCCN2S(=O)(=O)c2ccc3c(c2)CC(C)N3C(C)=O)c1 (stereo not drawn),-6.15% (inactive),
CCCCC(=O)N(C)c1c(CC)nc2c(OCc3ccc(Cl)cc3Cl)cccn12,,16.4 µM (active)
COc1ccc2c(C)c(CCC(=O)NCc3ccc(OC)c(OC)c3)c(=O)oc2c1,-7.69% (inactive),
CNc1cc(-c2c(OC)cccc2OC)ncn1,4.08% (inactive),
CC1(C)Cc2ccccc2-c2c[nH]c(=O)n21,-2.99% (inactive),
COc1cc(/C=N/NC(=O)c2ccoc2C)ccc1OCCN1CCCCC1,22.5% (inactive),
Nc1ncnc2c1ncn2[C@@H]1O[C@H](C(=O)N2CCSC2)[C@@H](O)[C@H]1O,14.4% (inactive),
Cc1ccc2nc(-c3ccccc3)c(CC3CCCCC3)n2c1,8.28% (inactive),
CCN(CC(=O)Nc1ccc2c(c1)OCCO2)Cc1cc(=O)oc2cc(C)c(C)cc12,,5.17 µM (active)
O=C1CC(c2ccccc2)CC2=C1C(c1ccco1)n1nc(C(F)(F)F)nc1N2 (stereo not drawn),0% (inactive),
O=C(Nc1cccnc1)c1noc2c1CCCCC2,,23.1 µM (active)
COc1ccc(C(=O)O/N=C(\N)Cc2ccc(Cl)cc2Cl)cc1OC,,23.1 µM (active)
Cc1ccccc1NC(=O)c1cc(S(=O)(=O)Nc2cccc(C(=O)O)c2)ccc1Cl,28% (inactive),
CNC(=O)c1ccc(-c2nc(CN3CCc4ccccc43)c(C)o2)cc1,-20.6% (inactive),
CCOc1ccc(S(=O)(=O)N(CC(=O)O)c2ccccc2)cc1,10.4% (inactive),
CCOc1cccc(-c2nnc(SCC(=O)NC3CC3)n2C)c1,15.3% (inactive),
CCOc1ccc(S(=O)(=O)c2cn(Cc3ccc(OC)cc3)c3ccc(F)cc3c2=O)cc1,7.8% (inactive),
COc1ccc(C)cc1-n1nnnc1SCc1nc2ccccc2c(=O)[nH]1,,5.17 µM (active)
C[C@H]1COc2cc(N3CCSCC3)ccc2S(=O)(=O)N1,3.82% (inactive),
Cc1ccc(CC2CC(=O)N(c3nc(C)cc(C)n3)C2=O)cc1 (stereo not drawn),-11.3% (inactive),
CCn1c(CNc2ccc(OC)cc2)nnc1SCC(=O)c1ccc(OC)cc1,-1.67% (inactive),
C=CCNC(=O)c1ccc2nc(-c3ccco3)c(-c3ccco3)nc2c1,-3.16% (inactive),
CCc1ccccc1OCC(=O)Nc1nnc(C2CC2)s1,-5.12% (inactive),
COc1ccnc2c1c(=O)n(Cc1cccc(F)c1)c(=O)n2C,-0.196% (inactive),
O=C(Nc1cccc2cccnc12)c1cccc(Cl)c1,16.8% (inactive),
Cc1ccc(Oc2cc(NC(=O)CCCn3nc(C)c([N+](=O)[O-])c3C)cc([N+](=O)[O-])c2)cc1,,10.3 µM (active)
CCc1cc(C(=O)N(CC)CC(=O)Nc2c(F)cccc2F)sc1C,-25.8% (inactive),
